High-throughput results deposited in PubChem BioAssay by several laboratories.
In the library only some 3.6% were active in any assay of this set; here they are far more common.
FAS TE block: FAS thioesterase (human) inhibition; recombinant FAS-TE, OMFH fluorogenic substrate, fluorescence endpoint; inhibition, % at 15 µM; P49327; actives 0.67% (n = 360,000);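 active means compounds whose normalised, plate-corrected inhibition of enzyme fluorescence in the single-dose primary screen is 50% or more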
Myeloid diff 2: compounds promoting myeloid differentiation; calls only at 10 µM; ER-HoxA9 myeloid progenitors, lysozyme-GFP differentiation, flow cytometry; actives 1% (n = 360,000);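 active means normalized GFP-positive differentiation at or above the plate's own cutoff, the solvent-only control mean plus 3 SD; inconclusive means no clear call, values can overlap the other calls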;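 further: cells exposed to compound for four days before flow analysis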
CendR NRP1 mod: modulators of CendR peptide binding to human neuropilin-1 | inhibition, % at 25 µM | O14786 | actives 0.85% (n = 360,000) | FAM-RPARPAR peptide binding to NRP-1, fluorescence polarization;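 active means inhibition or corrected inhibition above about 18%, plus a signal ratio from 0.5 to 1.5, limit read from the data, passing the limit was not always enough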
CRFR2-BP antag: antagonists of CRF-binding protein/CRF-R2 receptor complex; AID 588475; HEK293 CRF-R2/CRF-BP, CRF-induced calcium fluorescence; actives 0.59% (n = 350,000); inhibition, % at 11.8 µM;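 active means inhibition of the ligand-induced calcium signal above about 50% at the single tested concentration, limit read from the data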
NadD block: NadD (S. aureus) enzyme inhibition | purified NadD enzyme, colorimetric absorbance read-out | inhibition, % at 20 µM | actives 0.78% (n = 360,000) | AID 602399; in the data active means inhibition above about 26%
FAS-TE inh conf: confirmation of human fatty acid synthase thioesterase inhibitors | shares compounds with FAS TE block | inhibition, % at 15 µM | actives 45% (n = 2,300) | recombinant FAS-TE, OMFH fluorogenic substrate, fluorescence | AID 624325;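 active means compounds inhibiting the enzyme by at least 50% at 15 µM in any one of the replicates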
Each line names hits and unclear results; the compound was inactive in the other large screens (follow-up assays come after a bar, where shown).

CCCCN1C(=O)/C(=C/c2ccc(N(C)C)cc2)C(=O)N(Cc2ccco2)C1=O	NadD block 34.4
CCOc1ccc(N2C(=O)/C(=C/c3ccco3)C(=O)NC2=S)cc1	NadD block 86.8
CN(C)C(=O)Oc1ccc2c(c1)O/C(=C\c1cccc(Cl)c1)C2=O	none
CCN1CCC(N(C)C2CCCCC2)CC1	none (no result: Myeloid diff 2)
N[C@@H](Cc1ccc(N(CCCl)CCCl)cc1)C(=O)O	Myeloid diff 2 inconclusive
COc1cc2c(c(OC)c1OC)-c1ccc(O)cc1[C@@H](NC(C)=O)CC2	Myeloid diff 2 inconclusive
O=c1[nH]c2ccccc2n1C1CCN(C(c2cc3ccccc3o2)c2nnnn2Cc2ccccc2)CC1 (configuration not stated)	FAS TE block 61.3 (no result: CRFR2-BP antag) | FAS-TE inh conf inactive
Cc1cc(C=C2C(=O)N(C)C(=S)N(C)C2=O)c(C)n1-c1cccnc1	none
CN1/C(=C\C=C2C(=O)NC(=S)NC2=O)C(C)(C)c2ccccc21	Myeloid diff 2 active
CCOP(=O)(OCC)c1cc(CC)ccc1O	CRFR2-BP antag 93.1
COc1ccc(CN2Cc3cnnn3-c3ccccc3C2C#N)cc1 (configuration not stated)	Myeloid diff 2 inconclusive
O=C1NC(=S)NC(=O)C1=Cc1ccc(Br)s1	NadD block 45.9
c1ccc2c3c([nH]c2c1)CNCC3	Myeloid diff 2 active
Cc1ccc(NC(=O)CC[C@H]2O[C@@H](n3cnc4c(NC(=O)c5ccccc5)ncnc43)[C@H](O)[C@@H]2O)cc1C	none (no result: CRFR2-BP antag)
CCN(CC)C(=O)c1ccc(NC(=O)COc2ccc([N+](=O)[O-])cc2Cl)cc1	CendR NRP1 mod 30.6
COc1ccc(CN2Cc3cnnn3-c3ccccc3C2c2ccccc2)cc1 (configuration not stated)	Myeloid diff 2 active
O=C(O)c1nn(Cc2ccc(Cl)cc2)c2ccccc12	Myeloid diff 2 active
COC(=O)C1=C(c2cc3ccccc3s2)C[C@@H]2CC[C@H]1N2C	CendR NRP1 mod 22.0
CCC1C2Cc3ccc(O)cc3C1(CC)CCN2C (configuration not stated)	CendR NRP1 mod 32.0
Cc1ccc(OC(=O)N(C)C[C@@H]2OCc3cnnn3CCCC(=O)N([C@H](C)CO)C[C@H]2C)cc1	none
CC1(C)CN=C(Nc2ccc(F)c(Cl)c2)S1	CendR NRP1 mod 27.1
c1ccc(N2[C@@H]3CC[C@H]2c2ccncc2C3)cc1	none (no result: FAS TE block, CRFR2-BP antag, NadD block)
COc1cccc(C(c2nnnn2Cc2ccccc2)N2CCC(n3c(=O)[nH]c4ccccc43)CC2)c1OC (configuration not stated)	none (no result: CRFR2-BP antag)
CC1(C(=O)O)CCCC2(C)c3cc(O)ccc3CCC12 (configuration not stated)	CendR NRP1 mod 33.6
CCCCCN1C(=O)c2cc(OC)ccc2[C@@]2(C(=O)OCC)Cc3cc(Cl)ccc3[C@@H]12	FAS TE block 85.3, Myeloid diff 2 inconclusive (no result: CRFR2-BP antag) | FAS-TE inh conf inactive
O=C1NC(=O)C(=Cc2cc3c(cc2[N+](=O)[O-])OCO3)C(=O)N1	none
CC1(C)CN=C(Nc2ccc(F)c(F)c2)S1	none
Cn1c(O)c(/C=C/C=Nc2ccccc2)c(=O)n(C)c1=S	Myeloid diff 2 active
COc1ccccc1NC(=O)c1cn(CCC#N)nc1-c1ccc(F)cc1	none
Cc1ccc(S(=O)(=O)N2Cc3cnnn3-c3ccccc3C2C#N)cc1 (configuration not stated)	Myeloid diff 2 active
S=C(NCCc1ccccc1)N1Cc2cc(N3CCCCC3)ccc2-n2nncc2C1	none (no result: CRFR2-BP antag)
CCCCCCCCCCCCCCCC[N+](C)(C)C	Myeloid diff 2 inconclusive, CRFR2-BP antag 65.6
CCN(CC)c1ccc(/C=C2\C(=O)NC(=O)N(Cc3ccco3)C2=O)cc1	none
O=C1NC(=O)C(=Cc2ccccc2[N+](=O)[O-])C(=O)N1	CendR NRP1 mod 25.4
O=C1NC(=O)C(=Cc2ccc(-c3cc(Cl)ccc3[N+](=O)[O-])o2)C(=O)N1	Myeloid diff 2 active, NadD block 38.2
CCOC(=O)[C@]12Cc3cc(Cl)ccc3[C@H]1N(C(C)C)C(=O)c1ccccc12	FAS TE block 67.6, Myeloid diff 2 inconclusive (no result: CRFR2-BP antag) | FAS-TE inh conf inactive
CCOC(=O)[C@]12Cc3cc(OC)c(OC)cc3[C@H]1N(Cc1ccccc1)C(=O)c1ccccc12	none
CCOC(=O)[C@]12Cc3cc4ccccc4cc3[C@H]1N(Cc1ccccc1)C(=O)c1ccccc12	FAS TE block 61.2 (no result: CRFR2-BP antag) | FAS-TE inh conf inactive
CCN1CCN(S(=O)(=O)c2ccc(Cl)nc2)CC1	CendR NRP1 mod 27.9
O=C(c1cn(Cc2ccccc2)c2ccccc12)N1CCCCC1	none
CCc1nn2c(=O)c(F)c(N3CCNCC3)nc2s1	none (no result: CRFR2-BP antag)
COC(=O)C1=C(c2ccc(Cl)c(C(F)(F)F)c2)C[C@@H]2CC[C@H]1N2C(=O)N1CCC(O)(c2ccc(Cl)cc2)CC1	none
CC(=O)N(C)CC#CCN1CCC(O)CC1	CendR NRP1 mod 37.4
CCOC(=O)[C@]12Cc3cc4ccccc4cc3[C@H]1N(Cc1ccccc1)C(=O)c1cc(OC)ccc12	FAS TE block 64.8 (no result: CRFR2-BP antag) | FAS-TE inh conf inactive
Cc1ccc(OC(=O)N(C)C[C@@H]2OCc3cnnn3CCCC(=O)N([C@@H](C)CO)C[C@@H]2C)cc1	CRFR2-BP antag 60.1
CCOC(=O)[C@]12Cc3cc(Cl)ccc3[C@H]1N(C)C(=O)c1ccccc12	none (no result: CRFR2-BP antag)
CCOC(=O)[C@]12Cc3cc(Cl)ccc3[C@H]1N(CC(=O)OC)C(=O)c1ccccc12	FAS TE block 55.4 (no result: CRFR2-BP antag) | FAS-TE inh conf inactive
Cc1cc(=O)oc2cc(OCC(=O)N3CCN(C(C)c4ccccc4)CC3)c(Cl)cc12 (configuration not stated)	FAS TE block 59.6 | FAS-TE inh conf 67.3
CCCCCC[N+](=O)[O-]	none
NC(Cc1ccc(O)cc1)C(=O)NN=Cc1ccc(N(CCCl)CCCl)cc1 (configuration not stated)	Myeloid diff 2 inconclusive, CRFR2-BP antag 60.1
C[C@]12CCC3C(CC[C@H]4C[C@@H](O)CC[C@]34C)C1CC[C@@H]2N (some centres not stated)	none
N#CCCCCC#N	none
CCCN1CCC[C@@H](c2cccc(O)c2)C1	none
COc1ccc2[nH]c3c(c2c1)CCNC3	none
COc1ccc(CN2C(=O)NC(=O)/C(=C/c3ccoc3)C2=O)cc1	CRFR2-BP antag 51.3
CC1(C)OC(c2ccccc2)=C/C(=C/C=C2C(=O)NC(=S)NC2=O)O1	none (no result: FAS TE block, Myeloid diff 2, CendR NRP1 mod, NadD block)
O=c1[nH]c2ccccc2n1C1CCN(C(c2cccc3ccccc23)c2nnnn2Cc2ccccc2)CC1 (configuration not stated)	FAS TE block 80.2 (no result: CRFR2-BP antag) | FAS-TE inh conf inactive
CSc1nc(N)c(N=Nc2ccc([As](=O)(O)O)cc2)c(=O)[nH]1	FAS TE block 53.7 | FAS-TE inh conf 59.2
CN1C(=O)/C(=C\c2ccc(Br)s2)C(=O)NC1=S	NadD block 34.3
CC(C)(C)n1nnnc1C(c1ccnc2ccccc12)N1CCC2(CC1)C(=O)NCN2c1ccccc1 (configuration not stated)	CendR NRP1 mod 36.4 (no result: CRFR2-BP antag)
